From PubChem BioAssay (NCATS) come the findings set out here.

Structures are written as SMILES. Results filed as inconclusive are left out. A call without a number means that no potency is given here. Calls of active or inactive are those of the source. Calls come from the whole dose curve; as a rule, active = well fitted inhibition curve with a large enough effect; inconclusive = small, poorly fitted or top-dose-only effect; inactive = flat fitted curve, though single readings scatter.

Sequence of Phospholipid hydroperoxide glutathione peroxidase GPX4 (Homo sapiens) (P36969 whole entry, looked up): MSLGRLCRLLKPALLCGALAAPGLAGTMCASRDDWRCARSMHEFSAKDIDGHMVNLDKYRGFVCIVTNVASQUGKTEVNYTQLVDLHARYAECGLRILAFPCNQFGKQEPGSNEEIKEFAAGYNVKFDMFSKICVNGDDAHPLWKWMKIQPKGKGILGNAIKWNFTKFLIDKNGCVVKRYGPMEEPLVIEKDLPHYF

One test deals with Glutathione peroxidase 1 (Homo sapiens) (UniProt P07203). Briefly: Primary qHTS Assay for Inhibitors of Recombinant Selenoprotein Glutathione Peroxidase 1 (GPX1) (AID 1845191). Note: nearly all actives have a fitted effect of over 65% in size. Note: potency is the fitted concentration of half-maximal effect. The following applies: recombinant GPX1, GR-coupled NADPH fluorescence, 15 min; series mostly up to 48.8 µM. The method in brief: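 GR-coupled readout: NADPH consumption tracked by fluorescence, ex 340/em 450 nm, at t=0 and after 15 min at RT. Final mix 10 nM GPX1, 1 mM GSH, 0.5 mM CHP, 0.5 mM NADPH, 100 nM GR, 0.01% BSA, following 30 min enzyme–compound preincubation.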
Sequence of Glutathione peroxidase 1 (Homo sapiens) (P07203 whole entry, looked up): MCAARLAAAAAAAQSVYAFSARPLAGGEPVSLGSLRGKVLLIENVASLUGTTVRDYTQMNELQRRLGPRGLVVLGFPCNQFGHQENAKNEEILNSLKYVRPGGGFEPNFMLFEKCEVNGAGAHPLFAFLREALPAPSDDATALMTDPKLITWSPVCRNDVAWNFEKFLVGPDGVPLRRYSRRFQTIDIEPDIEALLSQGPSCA
Take `CCCCC(CC)CN1CN(CC(CC)CCCC)CC(C)(N)C1` (stereo unspecified): the Potency result is “inactive”.
Still for that read-out and setting: the same measure for `CCO[C@@H]1O[C@H](C(COCc2ccccc2)OCc2ccccc2)[C@H](OCc2ccccc2)[C@H]1O` (stereo partly specified): “inactive”; for `CN(C)CCOC(=O)C(c1ccccc1)C1(O)CCCC1` (stereo unspecified): “inactive”.
On the same count and under the same terms, the same measure for `Cn1c(=O)c2[nH]c(Br)nc2n(C)c1=O`: “inactive”; for `O=C1C(=O)c2ccccc2C(O)=C1C1CCC(c2ccc(Cl)cc2)CC1` (stereo unspecified): “inactive”.
The same measure, in the same setting: the same measure for `CC(=O)O[C@]1(C(C)=O)CC[C@H]2[C@@H]3C=C(Cl)C4=CC(=O)CC[C@]4(C)[C@H]3CC[C@@]21C`: “inactive”; for `CCOc1ccccc1C(N)=O`: “inactive”.
Consider `CCN1CCN(C(=O)N[C@@H](C(=O)N[C@@H]2C(=O)N3C(C(=O)O)=C(CSc4nnnn4C)CS[C@H]23)c2ccc(O)cc2)C(=O)C1=O`, for which the Potency was 11.4 µM (active).
Same read-out and setting: the same measure for `O=C1C(CCS(=O)c2ccccc2)C(=O)N(c2ccccc2)N1c1ccccc1` (stereo unspecified): “inactive”; for `N[C@H](C(=O)O)[C@@H](O)c1ccc(O)c(O)c1`: “inactive”.

Another test deals with Phospholipid hydroperoxide glutathione peroxidase GPX4 (Homo sapiens) (UniProt P36969). Briefly: Primary qHTS Assay for Inhibitors of Recombinant Selenoprotein Glutathione Peroxidase 4 (GPX4) (AID 1845192). Note: nearly all actives have a fitted effect of over 65% in size. Note: potency is the fitted concentration of half-maximal effect. The following applies: recombinant GPX4, GR-coupled NADPH fluorescence, 15 min; series mostly up to 50 µM. A digest of the protocol:
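Steps: GPX4 plus compound, 30 min RT; add GR/GSH/NADPH master mix; start with cumene hydroperoxide; read 340/450 nm fluorescence at 0 and 15 min. Finals were 200 nM GPX4, 1 mM GSH, 0.5 mM CHP, 0.5 mM NADPH, 100 nM GR.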
For orientation: qHTS replaces the single test concentration by a dilution series.
For the compound `CN1CCN(C2=Nc3ccccc3Sc3ccc(Cl)cc32)CC1`, the Potency result is “inactive”.
Still for that read-out and setting: the same measure for `C=C[C@H]1CN2CC[C@H]1C[C@H]2[C@H](O)c1ccnc2ccc(OC)cc12`: “inactive”; for `CC(=O)OCC1=C(C(=O)O)N2C(=O)[C@@H](NC(=O)CSc3ccncc3)[C@H]2SC1`: “inactive”.
On the same count and under the same terms, the same measure for `CC(=O)OCC(=O)[C@H]1CC[C@H]2[C@@H]3CCC4=CC(=O)CC[C@]4(C)[C@H]3CC[C@]12C`: “inactive”.
For `CN(C)CCOC(c1ccc(Cl)cc1)c1ccccn1` (stereo unspecified), the Potency entry is “inactive”.
On the same count and under the same terms, the same measure for `Cc1ccc(-c2ncc(Cl)cc2-c2ccc(S(C)(=O)=O)cc2)cn1`: “inactive”.
Still for that read-out and setting: the same measure for `OCCOCCN1CCN(C2=Nc3ccccc3Sc3ccccc32)CC1`: “inactive”; for `CC(C(=O)O)c1cccc(Oc2ccccc2)c1` (stereo unspecified): “inactive”; for `C=C1c2cccc(O)c2C(O)=C2C(=O)[C@]3(O)C(O)=C(C(N)=O)C(=O)[C@@H](N(C)C)[C@@H]3[C@@H](O)[C@H]12`: 11.2 µM (active).
Take `O=C(CCCN1CC=C(n2c(=O)[nH]c3ccccc32)CC1)c1ccc(F)cc1`: the Potency result is “inactive”.
Same read-out and setting: the same measure for `COc1cc(N)c(Cl)cc1C(=O)NC1CCN(Cc2ccccc2)CC1`: “inactive”.
Still for that read-out and setting: the same measure for `CCCCCCCCCCCCCCCCO`: “inactive”; for `CCCCc1cc2ccccc2c(OCCN(C)C)n1`: “inactive”; for `Oc1ccc(Cl)cc1Cc1cc(Cl)ccc1O`: “inactive”.
On the same count and under the same terms, the same measure for `NCCNC(=O)c1ccc(Cl)cn1`: “inactive”; for `COc1ccc(-c2cc(C(F)F)nn2-c2ccc(S(N)(=O)=O)cc2)cc1F`: “inactive”.
On to `O=C(Nc1ccccc1)OCC(CN1CCCCC1)OC(=O)Nc1ccccc1` (stereo unspecified), for which the Potency entry was “inactive”.
Still for that read-out and setting: the same measure for `O=C(O)P(=O)(O)O`: “inactive”; for `O=C1[C@H](CC[C@H](O)c2ccc(F)cc2)[C@@H](c2ccc(O)cc2)N1c1ccc(F)cc1`: “inactive”; for `COc1ccc(CN(CCN(C)C)c2ncccn2)cc1`: “inactive”.
Same read-out and setting: the same measure for `CCOC(=O)c1c(N)sc2c1CCN(Cc1ccccc1)C2`: “inactive”; for `CN1CCC[C@@H]1CCO[C@](C)(c1ccccc1)c1ccc(Cl)cc1`: “inactive”; for `C#C[C@]1(O)CC[C@H]2[C@@H]3CCC4=Cc5oncc5C[C@]4(C)[C@H]3CC[C@@]21C`: “inactive”.
On the same count and under the same terms, the same measure for `O=C1c2cccc3c2[C@H](CCC3)CN1[C@@H]1CN2CCC1CC2`: “inactive”; for `C[N+]1(C)CCC(=C(c2ccccc2)c2ccccc2)CC1`: “inactive”.
For the compound `FC(F)(F)C(F)(F)C(F)(F)C(F)(F)C(F)(F)C(F)(F)C(F)(F)C(F)(F)Br`, the Potency entry is “inactive”.
On to `CCCCC(CC)CN1CN(CC(CC)CCCC)CC(C)(N)C1` (stereo unspecified), for which the Potency entry was “inactive”.
On the same count and under the same terms, the same measure for `CCO[C@@H]1O[C@H](C(COCc2ccccc2)OCc2ccccc2)[C@H](OCc2ccccc2)[C@H]1O` (stereo partly specified): “inactive”; for `CN(C)CCOC(=O)C(c1ccccc1)C1(O)CCCC1` (stereo unspecified): “inactive”; for `Cn1c(=O)c2[nH]c(Br)nc2n(C)c1=O`: “inactive”.
Take `O=C1C(=O)c2ccccc2C(O)=C1C1CCC(c2ccc(Cl)cc2)CC1` (stereo unspecified): the Potency entry is “inactive”.
Same read-out and setting: the same measure for `CC1=C(C(=O)O)N2C(=O)[C@@H](NC(=O)[C@H](N)c3ccccc3)[C@H]2SC1`: “inactive”.
With `CC(=O)O[C@]1(C(C)=O)CC[C@H]2[C@@H]3C=C(Cl)C4=CC(=O)CC[C@]4(C)[C@H]3CC[C@@]21C`, the Potency result was “inactive”.
On the same count and under the same terms, the same measure for `CCOc1ccccc1C(N)=O`: “inactive”.
Same read-out and setting: the same measure for `CCN1CCN(C(=O)N[C@@H](C(=O)N[C@@H]2C(=O)N3C(C(=O)O)=C(CSc4nnnn4C)CS[C@H]23)c2ccc(O)cc2)C(=O)C1=O`: “inactive”; for `O=C1C(CCS(=O)c2ccccc2)C(=O)N(c2ccccc2)N1c1ccccc1` (stereo unspecified): “inactive”; for `N[C@H](C(=O)O)[C@@H](O)c1ccc(O)c(O)c1`: “inactive”.

The target of a further test is Luciferin 4-monooxygenase (Photinus pyralis) (UniProt P08659). Nature of the test: Primary firefly luciferase (FLuc) qHTS assay for identification of artifact compounds. (AID 1845220). Note: nearly all actives have a fitted effect of over 60% in size. Particulars: purified firefly luciferase, luminescence, 5 min; series mostly up to 54.1 µM. A digest of the protocol: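 Enzymatic FLuc inhibition assay: compounds pre-exposed to luciferin/ATP (10 uM each) for 15 min, then purified P. pyralis enzyme at 10 nM added. Read-out: luminescence at 5 min.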
`C=C[C@H]1CN2CC[C@H]1C[C@H]2[C@H](O)c1ccnc2ccc(OC)cc12`: the result was inactive.
Still for that read-out and setting: the same measure for `O=C(CCCN1CC=C(n2c(=O)[nH]c3ccccc32)CC1)c1ccc(F)cc1`: “inactive”; for `O=C1[C@H](CC[C@H](O)c2ccc(F)cc2)[C@@H](c2ccc(O)cc2)N1c1ccc(F)cc1`: “inactive”; for `CC[C@]12CCCN3CCc4c(n(c5ccccc45)C(=O)C1)[C@@H]32`: “inactive”.
